hcDAF12 agonist: H. contortus DAF-12 activation, primary screen | HEK293 hcDAF-12 lit1-tk-luc reporter, luminescence; 0% DMSO, 100% Δ7-dafachronic acid | activation, % at 6.8 µM | hit rate 1.4% among 370,000 | AID 652067;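 active = activation above the mean of all tested compounds plus 3 SD, cut at about 5.5% in these data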;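 also: 100% = response to 3 µM Δ7-dafachronic acid high control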
ssDAF12 agonist: activates DAF-12 receptor from parasite S. stercoralis | HEK293 ssDAF-12/GRIP1 lit1-tk-luc reporter, luminescence; % of 3 µM dafachronic acid response | activation, % at 6.8 µM | hit rate 1% among 370,000;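 active = activation above the mean over all tested compounds plus 3 SD, cut at about 0.9% in these data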;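 also: 0% = DMSO-only wells and 100% = 3 µM delta7-dafachronic acid wells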
hgDAF-12 ag: agonists of H. glycines DAF-12 nuclear receptor | activation, % at 6.8 µM | HEK293 GAL4-hgDAF12 UAS-luciferase reporter, agonist luminescence; normalized to butyrate control | hit rate 1.8% among 370,000;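 active = activation above a cutoff set at the mean of all screened compounds plus 3 SD, cut at about 10% in these data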;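 also: 0% = DMSO wells and 100% = sodium butyrate wells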
DAX1 inh-1: blocks DAX1 repression of SF-1 activated StAR promoter; HEK293T StAR-luciferase reporter, SF-1/DAX-1 repression relief; hit rate 1.1% among 370,000; inhibition, % at 6.8 µM; AID 652010;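 active = inhibition above the mean over all tested compounds plus 3 SD, cut at about 3.6% in these data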;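 also: 0% = DAX-1 cells with DMSO and 100% = cells lacking DAX-1 with DMSO; higher inhibition means more luminescence from relief of DAX-1 repression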
DAX1 inh-2: inhibitors of human orphan nuclear receptor DAX1 (NR0B1); P51843; HEK293 Gal4-DAX1 luciferase reporter, luminescence; inhibition, % at 6.75 µM; hit rate 0.99% among 340,000; AID 504766;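 active = inhibition above the mean over all tested compounds plus 3 SD, cut at about 4.2% in these data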;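 also: 0% = DAX1-transfected cells with DMSO and 100% = empty-vector control cells with DMSO; inhibition shows as a rise in luminescence from relieved DAX1 repression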
Target sequence (P51843 207-470 limits assumed): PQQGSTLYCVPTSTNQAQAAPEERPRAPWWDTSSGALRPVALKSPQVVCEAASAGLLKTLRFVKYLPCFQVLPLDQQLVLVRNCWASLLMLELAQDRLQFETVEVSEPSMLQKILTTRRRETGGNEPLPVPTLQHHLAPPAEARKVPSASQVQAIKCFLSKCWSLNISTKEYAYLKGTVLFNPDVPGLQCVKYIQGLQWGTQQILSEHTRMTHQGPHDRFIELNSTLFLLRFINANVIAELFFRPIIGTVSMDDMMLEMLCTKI
* marks the source's active call; other numbers are inactive results; / = no result given; ! = not active in a repeat. In the library only some 4.1% were active in any assay of this set; here they are far more common.

SMILES	hcDAF12 agonist	ssDAF12 agonist	hgDAF-12 ag	DAX1 inh-1	DAX1 inh-2
O=C(Nc1nc2cc3c(cc2s1)OCCO3)c1ccco1	-4.9	-1.9	-11.8	-8.3	-4.8
Cc1cc2nc(-c3ccc(NC(=O)C(C)C)cc3)oc2cc1C	4.8	1.0*	11.0*	3.7*	0.7
Cc1cccnc1CCNC(=O)CCc1nnc(CCc2ccccc2)o1	0.8	-0.3	0.8	-0.7	4.7*
CCCCNC(=O)C1(C(C)=O)CC(C(=O)OCC)=NO1 (stereo unspecified)	-1.5	-1.1	2.3	0.0	/
C[C@H](O)[C@@H]1CN2CCc3c([nH]c4c(-c5ccccc5)cccc34)[C@@H]2C[C@@H]1N(C)C(=S)Nc1ccc(C#N)cc1	-0.7	-1.0	-1.4	0.1	/
O=C(c1ccccc1C(=O)N1CCN(c2ccccc2)CC1)N1CCN(c2ccccc2)CC1	-1.9	-0.3	-1.8	-0.5	-0.1
CCCc1cc(C(=O)NCc2cccs2)no1	4.2	2.0*	8.0	2.2	1.3
Cc1cc(C(=O)Nc2ccccn2)no1	2.6	-0.2	7.7	0.6	1.3
CS(=O)(=O)N(CC(=O)N1CCOCC1)c1ccc(Cl)cc1	6.0*	0.3	-0.2	-0.5	0.4
Cc1nc(-c2ccncc2)nc(NCCNc2ccc(C(F)(F)F)cn2)c1Cl	-0.8	-0.4	-0.1	-0.5	9.1*
CCc1nnn2c1Cn1c3ccccc3c(=O)n1[C@@H](C(C)C)C2	-0.9	-0.6	0.3	0.0	/
Cc1cccn2c(=O)c(C(=O)NC3CCCCC3C)c(O)nc12 (stereo unspecified)	-1.3	-1.0	3.0	4.0*	1.5
CCC(=O)Oc1ccc2oc(=O)cc(C)c2c1	0.6	-1.1	5.8	-0.2	-0.4
O=C(O)C1CCN(C(=O)c2ccccc2N2C(=O)[C@@H]3Cc4c([nH]c5ccccc45)C(c4cccc(Cl)c4)N3C2=O)CC1 (stereo partly specified)	5.6*	1.0*	2.5	-0.7	2.3
NC(Cc1ccc(O)cc1)C(=O)NN=Cc1ccccc1Cl (stereo unspecified)	0.3	-0.4	4.3	2.3	/
Cc1c(C(=O)NC2CCCc3ccccc32)oc2ccc(S(=O)(=O)N3CCOCC3)cc12 (stereo unspecified)	-1.0	-1.5	-1.4	-0.5	5.8*
COC(=O)c1nc(NC(=S)NC(=O)c2cccs2)sc1C	3.9	0.1	5.3	1.2	0.3
COC(=O)[C@]12C[C@H](CC(=O)NCC3CCCCC3)C(=O)N(Cc3ccco3)C1=C[C@H](C(C)(C)C)O[C@@H]2C	-1.7	-1.5	-3.9	-0.5	/
COc1ccc(NC(=S)Nc2ccc3nccnc3c2)cc1	2.7	-0.5	10.6*	1.2	-0.2
CCOC(=O)c1c(NC(=O)COC)sc(C)c1C	-1.8	-1.3	-1.6	-0.4	-0.1
O=C(CCc1ccccc1)N[C@H]1[C@H](OC(=O)c2ccco2)CCC[C@]12C(=O)N(Cc1ccccc1)c1ccccc12	-2.5	-1.9	-3.7	-0.6	/
COc1ccc(CC(=O)NCC(=O)N/N=C/c2sccc2C)cc1	6.4*	-1.3	1.1	-0.1	-0.5
Cc1cccc(C(=O)NCC(=O)NNC(=O)c2ccccc2O)c1	6.1*	0.2	-0.5	0.2	3.6
C=CCN1C(=O)[C@@H](CC(=O)NCCc2ccccc2OC)[C@]2(C(=O)OCC)CCCCC/C=C/12	-0.8	-0.6	1.0	-1.4	/
CN(c1ccc(C(=O)Nc2ccc3c(c2)OCCO3)cc1)S(C)(=O)=O	4.2	-0.8	6.0	2.1	0.8
SMILES	hcDAF12 agonist	ssDAF12 agonist	hgDAF-12 ag	DAX1 inh-1	DAX1 inh-2
C[C@@H]1CCCCO[C@@H](CN(C)Cc2ccncc2)[C@@H](C)CN([C@H](C)CO)C(=O)c2cc(NC(=O)c3ccccc3)ccc2O1	-1.5	-1.3	-1.1	-0.2	4.8*
C=CCOc1ccc(CNc2ccc(NC(=O)CCC)cc2)cc1OCC	-2.2	-1.9	3.1	-0.8	4.5*
CCCCCCN1C[C@H](O)[C@@H](n2cc(COC(=O)c3ccccc3)nn2)C[C@@H]1c1ccccc1	-0.7	-1.2	0.6	0.3	0.3
Nn1c(SCC(=O)Nc2cccc3ccccc23)nnc1-c1n[nH]c2c1CCC2	-1.5	-1.4	-0.4	-1.0	/
CCC(=O)Nc1nc2ccc3nc(C)sc3c2s1	1.7	0.3	10.7*	2.7	0.9
COc1ccc(-c2csc(Nc3ccccn3)n2)cc1OC	2.6	0.9*	9.7	2.3	4.8*
COC(=O)c1ccc(N/C=C\C(=O)c2ccc3c(c2)OCO3)cc1	-0.1	-1.0	-1.6	1.3	1.0
Cc1ccc(Cl)cc1NC(=O)CCC(=O)NCc1ccco1	-2.1	-1.0	-2.6	-0.1	-0.1
O=C(CCN1C(=O)c2ccccc2C1=O)Nc1ccc(-c2nc3ccccc3s2)cc1	2.1	-0.6	3.4	2.5	1.4
CCN(Cc1ccc(NC(C)=O)cc1)CC1CCCN(CCc2cccc(OC)c2)C1 (stereo unspecified)	-0.3	-0.9	3.6	-0.3	0.4
CCCCC(CC)c1nnc(NC(=O)c2cccs2)s1 (stereo unspecified)	-1.4	-1.6	-2.9	-0.4	0.8
CCNC(=O)NC(=O)COC(=O)c1ccccc1SCC(=O)NC(=O)NCC	7.9*	2.3*	12.3*	3.9*	0.0
Cn1cccc1-c1nc2ccc([N+](=O)[O-])cc2[nH]1	2.6	-0.6	11.4*	1.0	1.6
COc1ccc(Nc2nnc(SCC(=O)NC3CC3)s2)cc1	0.5	-1.4	-2.3	0.3	-0.6
O=C(Cc1nc(=O)c2ccccc2s1)Nc1ccccc1	5.9*	0.4	10.9*	3.3	2.9
CN(C)c1cccc2c1c(NC(=O)c1ccc(Cl)cc1)nn2C	3.6	0.8	-1.3	-1.0	5.7*
COc1ccc(C2C=C(c3ccc(C)cc3)Nc3ncnn32)cc1 (stereo unspecified)	2.5	-0.3	11.5*	0.8	-1.1
Cn1c(SCc2ccccc2)nnc1-c1ccc(O)cc1	0.6	0.9*	6.6	0.4	1.0
CCOC(=O)C1CCN(c2cc(=O)n(-c3ccccc3Cl)c(=O)[nH]2)CC1	-0.4	-1.6	-1.5	0.0	4.2*
CCOC(=O)CCc1c(C)nc(SCc2ccc(C(=O)O)cc2)c(C#N)c1C	-1.1	-0.6	-0.7	-0.1	6.0*
COc1ccccc1-c1cnc(C(O)c2cccc(CN3CCCCC3)c2)[nH]1 (stereo unspecified)	-1.1	-1.0	-2.5	0.1	/
O=C(CSc1nc2ccsc2c(=O)n1CC1CCC(C(=O)O)CC1)c1ccc(Cl)cc1 (stereo unspecified)	-1.7	-1.3	-1.9	0.5	-0.3
O=C(CCc1nnc(CCCc2ccccc2)o1)NCCCC1CCCC1	0.9	-0.4	11.1*	0.5	0.2
CN(C1CCCCC1)S(=O)(=O)c1ccc(S(=O)(=O)N2CCN(CCC#N)CC2)cc1	-0.1	-1.4	0.5	-0.3	5.7*
O=C(Nc1ccc(N2CCCCC2)cc1)c1ccc2ccccc2n1	4.0	-0.8	9.0	1.3	5.5*
Cc1[nH]cnc1/C=N\NC(=O)c1cccc(S(=O)(=O)N(C)C)c1	1.5	-2.0	1.5	0.6	/
COC(=O)CCCCCCCCC(=O)Nc1nc2ccccc2s1	-0.1	-0.7	1.3	-0.2	0.2
O=C(OC12CCCN(C1)/C(=C/c1ccc(Cl)cc1)C2)c1ccno1 (stereo unspecified)	-2.0	-0.5	-0.9	0.4	/

Compound activity: PubChem, The Scripps Research Institute Molecular Screening Center
